# Source: the supplement of paper PMC4466140
# Assays:
# Test in all cases: SPOT peptide array binding signal intensity (averaged, normalized) (arbitrary units (background-subtracted, floor 0; scale differs between SH3 domains)); higher = stronger binding of the SH3 domain to the peptide
# CaNbp2 = biological target: CaNbp2
# Summary of the method: (§1)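 Spot intensities were captured after detection with anti-GST antibody, an HRP-linked anti-mouse secondary and luminol, and quantified with Genespotter. The probes were GST-fused SH3 domains from four yeast species, produced in E. coli BL21(DE3), purified on glutathione Sepharose and incubated at 10 μg/ml overnight at 4°C on cellulose-bound synthetic 15-mer peptides with cysteines replaced by serines. Binding signal is the normalized, background-subtracted spot intensity averaged over replicates, and its arbitrary units differ between domains.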
# CaRvs167 = biological target: CaRvs167
# Summary of the method: as §1
# CaRvs167-3 = biological target: CaRvs167-3
# Summary of the method: as §1
# CaSho1 = biological target: CaSho1
# Summary of the method: as §1
# CaSla1-D1-D2 = biological target: CaSla1-D1-D2
# Summary of the method: as §1
# CaSla1-D3 = biological target: CaSla1-D3
# Summary of the method: as §1
# ScAbp1 = biological target: ScAbp1
# Summary of the method: as §1
# ScBbc1 = biological target: ScBbc1
# Summary of the method: as §1
# ScBem1-D1 = biological target: ScBem1-D1
# Summary of the method: as §1
# ScBzz1-D1 = biological target: ScBzz1-D1
# Summary of the method: as §1
# ScBzz1-D2 = biological target: ScBzz1-D2
# Summary of the method: as §1
# ScCyk3 = biological target: ScCyk3
# Summary of the method: as §1
# ScFus1 = biological target: ScFus1
# Summary of the method: as §1
# ScHof1 = biological target: ScHof1
# Summary of the method: as §1
# ScHse1 = biological target: ScHse1
# Summary of the method: as §1
# ScLsb1 = biological target: ScLsb1
# Summary of the method: as §1
# ScLsb2 = biological target: ScLsb2
# Summary of the method: as §1
# ScLsb3 = biological target: ScLsb3
# Summary of the method: as §1
# ScLsb4 = biological target: ScLsb4
# Summary of the method: as §1
# ScMyo3 = biological target: ScMyo3
# Summary of the method: as §1
# ScMyo5 = biological target: ScMyo5
# Summary of the method: as §1
# ScNbp2 = biological target: ScNbp2
# Summary of the method: as §1
# ScPex13 = biological target: ScPex13
# Summary of the method: as §1
# ScRvs167 = biological target: ScRvs167
# Summary of the method: as §1
# ScSho1 = biological target: ScSho1
# Summary of the method: as §1
# ScSla1-D1-D2 = biological target: ScSla1-D1-D2
# Summary of the method: as §1
# ScSla1-D3 = biological target: ScSla1-D3
# Summary of the method: as §1
# SpAbp1-D1 = biological target: SpAbp1-D1
# Summary of the method: as §1
# SpBbc1 = biological target: SpBbc1
# Summary of the method: as §1
# SpBzz1-D1 = biological target: SpBzz1-D1
# Summary of the method: as §1
# SpBzz1-D2 = biological target: SpBzz1-D2
# Summary of the method: as §1
# SpCyk3 = biological target: SpCyk3
# Summary of the method: as §1
# SpHof1 = biological target: SpHof1
# Summary of the method: as §1
# SpHof1-2 = biological target: SpHof1-2
# Summary of the method: as §1
# SpHof1-3 = biological target: SpHof1-3
# Summary of the method: as §1
# SpHse1 = biological target: SpHse1
# Summary of the method: as §1
# SpLsb1 = biological target: SpLsb1
# Summary of the method: as §1
# SpLsb4 = biological target: SpLsb4
# Summary of the method: as §1
# SpMyo1 = biological target: SpMyo1
# Summary of the method: as §1
# SpNbp2 = biological target: SpNbp2
# Summary of the method: as §1
# SpPex13 = biological target: SpPex13
# Summary of the method: as §1
# SpRvs167 = biological target: SpRvs167
# Summary of the method: as §1
# SpSla1-D1-D2 = biological target: SpSla1-D1-D2
# Summary of the method: as §1
# SpSla1-D3 = biological target: SpSla1-D3
# Summary of the method: as §1
# AgAbp1 = biological target: AgAbp1
# Summary of the method: as §1
# AgBbc1 = biological target: AgBbc1
# Summary of the method: as §1
# AgBem1-D1 = biological target: AgBem1-D1
# Summary of the method: as §1
# AgBzz1-D1 = biological target: AgBzz1-D1
# Summary of the method: as §1
# AgBzz1-D2 = biological target: AgBzz1-D2
# Summary of the method: as §1
# AgCyk3 = biological target: AgCyk3
# Summary of the method: as §1
# AgFus1 = biological target: AgFus1
# Summary of the method: as §1
# AgHof1 = biological target: AgHof1
# Summary of the method: as §1
# AgHse1 = biological target: AgHse1
# Summary of the method: as §1
# AgLsb1 = biological target: AgLsb1
# Summary of the method: as §1
# AgLsb4 = biological target: AgLsb4
# Summary of the method: as §1
# AgMyo5 = biological target: AgMyo5
# Summary of the method: as §1
# AgNbp2 = biological target: AgNbp2
# Summary of the method: as §1
# AgRvs167 = biological target: AgRvs167
# Summary of the method: as §1
# AgSho1 = biological target: AgSho1
# Summary of the method: as §1
# AgSla1-D1-D2 = biological target: AgSla1-D1-D2
# Summary of the method: as §1
# AgSla1-D3 = biological target: AgSla1-D3
# Summary of the method: as §1
# CaAbp1-D1 = biological target: CaAbp1-D1
# Summary of the method: as §1
# CaAbp1-D2 = biological target: CaAbp1-D2
# Summary of the method: as §1
# CaBbc1 = biological target: CaBbc1
# Summary of the method: as §1
# CaBem1-D1 = biological target: CaBem1-D1
# Summary of the method: as §1
# CaBzz1-D1 = biological target: CaBzz1-D1
# Summary of the method: as §1
# CaBzz1-D2 = biological target: CaBzz1-D2
# Summary of the method: as §1
# CaCyk3 = biological target: CaCyk3
# Summary of the method: as §1
# CaFus1 = biological target: CaFus1
# Summary of the method: as §1
# CaHof1 = biological target: CaHof1
# Summary of the method: as §1
# CaHse1 = biological target: CaHse1
# Summary of the method: as §1
# CaLsb1 = biological target: CaLsb1
# Summary of the method: as §1
# CaLsb4 = biological target: CaLsb4
# Summary of the method: as §1
# CaMyo5 = biological target: CaMyo5
# Summary of the method: as §1
binder,measurement,setting,value
ISRRRLPVIMHRLKM,SPOT peptide array binding signal intensity,CaNbp2,812
same,SPOT peptide array binding signal intensity,CaRvs167,42.3
same,SPOT peptide array binding signal intensity,CaRvs167-3,153
same,SPOT peptide array binding signal intensity,CaSho1,738
same,SPOT peptide array binding signal intensity,CaSla1-D1-D2,386
same,SPOT peptide array binding signal intensity,CaSla1-D3,99.8
same,SPOT peptide array binding signal intensity,ScAbp1,150
same,SPOT peptide array binding signal intensity,ScBbc1,10.5
same,SPOT peptide array binding signal intensity,ScBem1-D1,23
same,SPOT peptide array binding signal intensity,ScBzz1-D1,8.5
same,SPOT peptide array binding signal intensity,ScBzz1-D2,9
same,SPOT peptide array binding signal intensity,ScCyk3,49
same,SPOT peptide array binding signal intensity,ScFus1,516
same,SPOT peptide array binding signal intensity,ScHof1,1
same,SPOT peptide array binding signal intensity,ScHse1,1390
same,SPOT peptide array binding signal intensity,ScLsb1,32.5
same,SPOT peptide array binding signal intensity,ScLsb2,2
same,SPOT peptide array binding signal intensity,ScLsb3,1300
same,SPOT peptide array binding signal intensity,ScLsb4,42
same,SPOT peptide array binding signal intensity,ScMyo3,≤ 0
same,SPOT peptide array binding signal intensity,ScMyo5,≤ 0
same,SPOT peptide array binding signal intensity,ScNbp2,485
same,SPOT peptide array binding signal intensity,ScPex13,18
same,SPOT peptide array binding signal intensity,ScRvs167,216
same,SPOT peptide array binding signal intensity,ScSho1,1520
same,SPOT peptide array binding signal intensity,ScSla1-D1-D2,222
same,SPOT peptide array binding signal intensity,ScSla1-D3,70.5
same,SPOT peptide array binding signal intensity,SpAbp1-D1,714
same,SPOT peptide array binding signal intensity,SpBbc1,0.5
same,SPOT peptide array binding signal intensity,SpBzz1-D1,124
same,SPOT peptide array binding signal intensity,SpBzz1-D2,0.5
same,SPOT peptide array binding signal intensity,SpCyk3,16
same,SPOT peptide array binding signal intensity,SpHof1,285
same,SPOT peptide array binding signal intensity,SpHof1-2,101
same,SPOT peptide array binding signal intensity,SpHof1-3,618
same,SPOT peptide array binding signal intensity,SpHse1,690
same,SPOT peptide array binding signal intensity,SpLsb1,1.5
same,SPOT peptide array binding signal intensity,SpLsb4,484
same,SPOT peptide array binding signal intensity,SpMyo1,2.5
same,SPOT peptide array binding signal intensity,SpNbp2,437
same,SPOT peptide array binding signal intensity,SpPex13,22
same,SPOT peptide array binding signal intensity,SpRvs167,159
same,SPOT peptide array binding signal intensity,SpSla1-D1-D2,14
same,SPOT peptide array binding signal intensity,SpSla1-D3,18.5
NPNRRAPRRPLSTQH,SPOT peptide array binding signal intensity,AgAbp1,134
same,SPOT peptide array binding signal intensity,AgBbc1,248
same,SPOT peptide array binding signal intensity,AgBem1-D1,136
same,SPOT peptide array binding signal intensity,AgBzz1-D1,18.5
same,SPOT peptide array binding signal intensity,AgBzz1-D2,96
same,SPOT peptide array binding signal intensity,AgCyk3,1
same,SPOT peptide array binding signal intensity,AgFus1,492
same,SPOT peptide array binding signal intensity,AgHof1,37.8
same,SPOT peptide array binding signal intensity,AgHse1,1700
same,SPOT peptide array binding signal intensity,AgLsb1,9.75
same,SPOT peptide array binding signal intensity,AgLsb4,110
same,SPOT peptide array binding signal intensity,AgMyo5,1.5
same,SPOT peptide array binding signal intensity,AgNbp2,1950
same,SPOT peptide array binding signal intensity,AgRvs167,≤ 0
same,SPOT peptide array binding signal intensity,AgSho1,100
same,SPOT peptide array binding signal intensity,AgSla1-D1-D2,484
same,SPOT peptide array binding signal intensity,AgSla1-D3,18
same,SPOT peptide array binding signal intensity,CaAbp1-D1,660
same,SPOT peptide array binding signal intensity,CaAbp1-D2,806
same,SPOT peptide array binding signal intensity,CaBbc1,1050
same,SPOT peptide array binding signal intensity,CaBem1-D1,184
same,SPOT peptide array binding signal intensity,CaBzz1-D1,90
same,SPOT peptide array binding signal intensity,CaBzz1-D2,104
same,SPOT peptide array binding signal intensity,CaCyk3,189
same,SPOT peptide array binding signal intensity,CaFus1,374
same,SPOT peptide array binding signal intensity,CaHof1,≤ 0
same,SPOT peptide array binding signal intensity,CaHse1,108
same,SPOT peptide array binding signal intensity,CaLsb1,≤ 0
same,SPOT peptide array binding signal intensity,CaLsb4,330
same,SPOT peptide array binding signal intensity,CaMyo5,1.5
same,SPOT peptide array binding signal intensity,CaNbp2,4120
same,SPOT peptide array binding signal intensity,CaRvs167,19
same,SPOT peptide array binding signal intensity,CaRvs167-3,66
same,SPOT peptide array binding signal intensity,CaSho1,562
same,SPOT peptide array binding signal intensity,CaSla1-D1-D2,622
same,SPOT peptide array binding signal intensity,CaSla1-D3,12.2
same,SPOT peptide array binding signal intensity,ScAbp1,154
same,SPOT peptide array binding signal intensity,ScBbc1,185
same,SPOT peptide array binding signal intensity,ScBem1-D1,28.5
same,SPOT peptide array binding signal intensity,ScBzz1-D1,30.5
same,SPOT peptide array binding signal intensity,ScBzz1-D2,8
same,SPOT peptide array binding signal intensity,ScCyk3,109
same,SPOT peptide array binding signal intensity,ScFus1,402
same,SPOT peptide array binding signal intensity,ScHof1,1.25
same,SPOT peptide array binding signal intensity,ScHse1,2480
same,SPOT peptide array binding signal intensity,ScLsb1,65
same,SPOT peptide array binding signal intensity,ScLsb2,12
same,SPOT peptide array binding signal intensity,ScLsb3,1470
same,SPOT peptide array binding signal intensity,ScLsb4,35
same,SPOT peptide array binding signal intensity,ScMyo3,20
same,SPOT peptide array binding signal intensity,ScMyo5,8.75
same,SPOT peptide array binding signal intensity,ScNbp2,4200
same,SPOT peptide array binding signal intensity,ScPex13,23.5
same,SPOT peptide array binding signal intensity,ScRvs167,46.5
same,SPOT peptide array binding signal intensity,ScSho1,984
same,SPOT peptide array binding signal intensity,ScSla1-D1-D2,1340
same,SPOT peptide array binding signal intensity,ScSla1-D3,7
same,SPOT peptide array binding signal intensity,SpAbp1-D1,313
same,SPOT peptide array binding signal intensity,SpBbc1,50.5
same,SPOT peptide array binding signal intensity,SpBzz1-D1,352
